Assay outcomes as filed in PubChem.
RecA splice inh: inhibitors of M. tuberculosis RecA intein splicing; 0.75% of 290,000 active; P9WHJ3; inhibition, % (test concentration not listed); cell-free RecA intein splicing, fluorescence; AID 2221; in the data active means inhibition above about 30%;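 further: 0% = vehicle wells and 100% = reference inhibitor control wells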
Target sequence (P9WHJ3 whole entry, looked up, canonical isoform): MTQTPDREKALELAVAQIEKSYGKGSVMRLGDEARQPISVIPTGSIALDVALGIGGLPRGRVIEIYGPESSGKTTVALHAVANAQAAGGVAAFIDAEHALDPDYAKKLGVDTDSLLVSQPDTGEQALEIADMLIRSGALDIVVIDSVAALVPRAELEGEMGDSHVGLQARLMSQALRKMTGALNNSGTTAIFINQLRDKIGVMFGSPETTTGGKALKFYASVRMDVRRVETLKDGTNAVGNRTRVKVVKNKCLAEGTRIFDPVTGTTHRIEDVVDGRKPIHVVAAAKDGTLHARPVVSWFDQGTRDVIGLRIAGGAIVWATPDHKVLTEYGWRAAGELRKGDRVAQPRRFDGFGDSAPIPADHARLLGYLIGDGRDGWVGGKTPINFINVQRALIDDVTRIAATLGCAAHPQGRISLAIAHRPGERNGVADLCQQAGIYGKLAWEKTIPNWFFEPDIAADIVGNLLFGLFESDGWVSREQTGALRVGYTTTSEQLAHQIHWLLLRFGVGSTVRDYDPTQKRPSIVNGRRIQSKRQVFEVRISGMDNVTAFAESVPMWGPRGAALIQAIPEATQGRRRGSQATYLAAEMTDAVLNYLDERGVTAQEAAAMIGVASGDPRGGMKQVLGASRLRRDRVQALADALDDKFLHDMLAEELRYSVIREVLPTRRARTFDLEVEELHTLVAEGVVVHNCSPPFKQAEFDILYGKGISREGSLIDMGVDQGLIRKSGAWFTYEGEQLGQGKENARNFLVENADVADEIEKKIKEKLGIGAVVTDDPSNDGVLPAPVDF
Sa ugtP lethal: kills S. aureus RN4220 lacking UgtP. AID 1259309. S. aureus RN4220 ugtP deletion, OD600 growth, 16 h. 0.54% of 330,000 active. growth inhibition, % (concentration not given with the values); in the data active means growth inhibition above about 68%;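 further: plate controls were untreated wells for no effect and antibiotic for full effect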
RN4220 kill: kills Staphylococcus aureus RN4220. S. aureus RN4220 growth, OD600, 16 h. inhibition, % (concentration not given with the values). 0.33% of 330,000 active. AID 1259311; in the data active means inhibition above about 85%;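 further: plate controls were untreated cells for no effect and reference antibiotic for full effect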
CCHFV vOTU inh: blocks the CCHF virus ovarian tumor domain protease. CCHFV vOTU protease, Pep-AMC fluorescence. inhibition, % at 11.5 µM. 0.55% of 370,000 active. AID 651958; in the data active means inhibition above about 30%; further: 0% = vehicle wells with enzyme and 100% = no enzyme wells
Mtb hypoxia rep: inhibitors of hypoxia-regulated fluorescent reporter in Mycobacterium tuberculosis; M. tuberculosis hypoxia-regulated fluorescent reporter, fluorescence; fluorescence inhibition, % (concentration not given with the values); 0.1% of 300,000 active; in the data active means fluorescence inhibition mostly above about 23%, no sharp cut-off; inactive means mostly below about 17%
BJeLR viability: kills HRASV12-expressing BJeLR cells; BJeLR (HRASV12) viability, CellTiter-Glo ATP luminescence, 48 h; inhibition, % (test concentration not listed); 0.17% of 300,000 active; AID 1554; in the data active means inhibition above about 50%
* marks the source's active call; other numbers are inactive results; . = no result shown. Hits are enriched below; roughly 1.6% of the tested compounds scored in any of these assays.

SMILES	RecA splice inh	Sa ugtP lethal	RN4220 kill	CCHFV vOTU inh	Mtb hypoxia rep	BJeLR viability
COc1cc(C=NNc2cccc(C)c2)cc(Br)c1O	.	96*	54	.	-2	.
O=C(Cc1ccccc1)Nc1ccc(NC(=S)NC(=O)c2ccccc2)cc1	1	84*	-1	-2	12	-8
CCCCCC[n+]1c(-c2ccccc2)csc1Nc1ccccc1	11	88*	0	18	3	10
N=C1/C(=C/c2cccs2)C(=O)N=C2SN=C(SCc3ccccc3)N12	3	83*	83	14	6	1
CN(CC(Cc1cccc2ccccc12)N(CC(Cc1ccccc1)N(CCc1ccccc1)N=O)N=O)N=O (configuration not stated)	.	8	4	.	3	.
CC[n+]1c(/C=C/N(C)c2ccccc2)oc2ccc(Cl)cc21	-2	.	.	19	.	7
C[N+](C)(C)CCOP(=O)([O-])OCC(O)CO (configuration not stated)	.	0	6	.	0	.
Fc1ccc(-c2cc(C(F)(F)C(F)F)[nH]n2)cc1	3	86*	-1	0	3	0
Cc1ccc(C2NC(=O)NC3=C2CCc2ccccc23)cc1 (configuration not stated)	.	-12	9	-37	7	.
Cc1cc(-c2ccccc2)n(-c2cc(NN=Cc3ccccc3O)ncn2)n1	.	101*	79	.	7	.
Brc1ccc(OCc2nnc3n2CCC3)cc1	1	-2	2	11	36*	5
O=C(O)CN1C(=O)/C(=C\c2cc(Br)ccc2OCc2ccccc2Cl)SC1=S	23	60	16	25	2	4
Oc1c(CN2CCc3ccccc3C2)cc(Cl)c2cccnc12	13	-3	4	.	1	65*
CC(C)N(c1ccccc1)c1ccc(NC(=O)[C@@H]2O[C@H](CO)[C@H](O)[C@H](O)[C@H]2O)cc1	.	.	.	1	.	.
COc1ccc2c(c1)C(=O)N1C3c4cc(Cl)ccc4OCC3C(c3ccccc3)[C@]1(C)C(=O)N2 (some centres not stated)	.	-22	-5	.	-10	.
CC(=O)Oc1ccc(N(C(C)=O)S(=O)(=O)c2ccccc2)c2ccccc12	.	.	.	-5	.	.
CCOc1ccc(-c2cc(C)[n+](CCc3ccc(OC)c(OC)c3)c(-c3ccc(OCC)cc3)c2)cc1	3	100*	100*	29	.	6
CCN1C(=O)C2C(C1=O)C(c1cccc(OC)c1)N1C(=O)c3ccccc3NC(=O)C21 (configuration not stated)	.	2	1	.	3	.
O=C(NNC(=O)c1ccc(NC(=O)c2ccccc2)cc1)c1ccc(F)cc1	-2	2	5	22	8	2
CC(C)(C)c1ccc(C(=O)NNC(=O)c2ccc(Cl)cc2)cc1	-1	-1	3	5	-4	2
CCCCCc1ccc(OCCC[n+]2ccccc2)c(CCCCC)c1	-4	100*	99*	8	.	20
Cc1ccc2c(c1)N(C)/C(=C/c1cccc[n+]1C)S2	1	101*	46	-1	.	7
Cc1ccc(C)c2c1[nH]c1ccc([N+](=O)[O-])cc12	0	84*	80	17	14	14
O=c1c2c([nH]n1-c1ccccc1)CCSC2	63*	-3	-1	-5	-12	2
CCCCCCCCN1C(=O)[C@@H](CC(=O)N2CCN(C(=O)C3CC3)CC2)C[C@@]2(C(=O)OC)C1=C[C@H](C(C)C)O[C@@H]2C1CC1	.	.	.	26	.	.
SMILES	RecA splice inh	Sa ugtP lethal	RN4220 kill	CCHFV vOTU inh	Mtb hypoxia rep	BJeLR viability
CC(Oc1ccc(Cl)cc1Cl)C(=O)NC(=S)N1CCc2ccccc21 (configuration not stated)	0	98*	99*	10	-8	-2
COc1ccccc1OCC(=O)NN=CC=Cc1ccc([N+](=O)[O-])o1	.	100*	101*	.	.	.
CC(C)Nc1nc(Cl)nc(N(C#N)CN2C(=O)c3ccccc3S2(=O)=O)n1	23	4	2	9	8	-2
COC1=C(Nc2ccc(OC)cc2)C(=O)C(OC)=C(Nc2ccc(OC)cc2)C1=O	.	3	4	-5	3	.
CC(=O)Nc1ccc(S(=O)(=O)c2ccc([N+](=O)[O-])cc2)cc1	0	72	97*	9	21	6
O=C(CC=NOCc1c(Cl)cccc1Cl)c1cnc(-c2ccccc2)s1	.	-4	3	.	.	.
Nc1ccc2c(c1)C(=O)c1ccccc1-2	2	-3	1	4	7	2
CN1CC2C3C(=O)N(Cc4ccccc4)C(=O)C3[C@](C)(C1=O)N2C(=O)c1ccc(C(C)(C)C)cc1 (some centres not stated)	.	3	9	.	15	.
Cc1c(C)c2cccnc2c2ncccc12	.	74	93*	.	.	.
O=C(O)c1cccc(Cn2c(Cl)c(C=NNc3ccccc3)sc2=O)c1	.	97*	94*	.	-2	.
O=[N+]([O-])c1ccc(Nc2ccccc2)c2nonc12	9	.	.	7	.	7
O=C(CN1C(=O)c2ccccc2C1=O)NC1CCS(=O)(=O)C1 (configuration not stated)	.	.	.	-4	.	.
NC(Cc1cccc2ccccc12)=NOC(=O)c1ccc2c(c1)OCO2	.	-9	-1	.	4	.
OCCC1CC(O)C(O)[C@@]2(Cc3ccccc3CCO2)O1 (some centres not stated)	.	0	6	.	10	.
Fc1ccc(C=NNC(=S)Nc2ccc(Cl)cc2Cl)cc1	.	2	-5	.	5	.
CCCOc1ccc(Cc2c(Cl)nc(SC)nc2N(C)C)cc1	2	87*	-2	-2	-7	-6
C=C1C(=O)OC2CC(C)C3C4OC4C(=O)[C@@]3(C)C(O)C12 (some centres not stated)	.	9	17	.	.	.
CC(C)CC(COCc1ccc(F)cc1)N1CCN(C(=O)c2cccc(C(F)(F)F)c2)CCC1=O (configuration not stated)	6	-7	3	26	7	11
CCOC(=O)/C(C#N)=C\c1ccc(O)c(OC)c1	40*	5	3	16	6	4
CC1NC(=O)C(CCC(N)=O)NC(=O)c2cc([N+](=O)[O-])cc(I)c2NCCCC(C(N)=O)NC1=O (configuration not stated)	.	4	4	.	6	.
